Measurements taken from PubChem BioAssay (Tox21).
“And” between values parts separate entries of the source, which are not always exact repeats. Identical values can stand only once. Results filed as inconclusive are left out. Entries that show only a call come without a potency. The source made the active and inactive calls. The call rests on the fitted dose curve; in most records, active means well fitted cell-killing curve with a large enough effect in the repeat runs; inconclusive means weak or mixed curves, or effect the other way; inactive means no such curve, though single readings can be large or run the other way. Starred links: 1 amine or outer side, 2 acyl side, 3 side chain; linkers in the order of their positions; H or OH if unused. Positions of bridges follow the written chain, without caps; N, C: chain ends. Non-standard residues stand in square brackets, D forms with d. Residues, ends and D or L forms follow the SMILES beside them. Chains are numbered I, II in the order given. Actinocin(9to1) = Cc1c2oc3c(C)ccc(C(=O)[*:1])c3nc-2c(C(=O)[*:2])c(N)c1=O; NMeV = CN[C@H](C(=O)O)C(C)C; Sar = CNCC(=O)O

test: qHTS assay to identify small molecule agonists of the RXR signaling pathway - cell viability counter screen (AID 1159529); settings: RXR-alpha-bla HEK293T viability, CellTiter-Glo, 16 h; series mostly up to 76.8 µM; further: nearly all actives have a fitted effect of over 50% in size
From the text: National Center for Advancing Translational Sciences [NCATS]
NIH Chemical Genomics Center [NCGC]
U.S. Environmental Protection Agency [EPA]
National Institutes of Environmental Health Sciences [NIEHS]
National Toxicology Program [NTP]
U.S. Food and Drug Administration [FDA]
The Retinoid X receptor (RXR), a nuclear hormone receptor expressed in liver, spleen, placenta, epidermis, central nervous system. These receptors are able to form homo and heterodimers with other nuclear receptors and due to this heterodimerizing ability, RXR functions as master regulators producing diverse physiological effects. Three subtypes of RXR exist; alpha, beta and gamma. Retinoid X receptor alpha (RXR-alpha) has potential roles in metabolic signaling pathways, skin alopecia, dermal cysts, cardiac development, insulin sensitization etc. Therefore screening environmental chemicals on RXR-alpha signaling can be used for the studies focused on such therapeutic applications. For quantification of RXR-alpha ligands signaling, GeneBLAzer RXR alpha-UAS-bla HEK 293T (Life Technologies, Carlsbad, CA) cells containing a beta-lactamase reporter-gene under control of Retinoid X receptor-alpha response element were used to screen Tox21 10K library. The cytotoxicity of the Tox21 compound library against the RXR-alpha HEK 293T cell line was tested in parallel by measuring cell viability using CellTiter-Glo assay (Promega Corporation, Madison, WI) in the same wells.
Tox21 Assay Protocol Summary:
RXR-alpha HEK 293T cells were dispensed at 2,000 cells/6 uL of assay medium containing 2% charcoal-stripped FBS using a Multidrop Combi (ThermoFisher Scientific, Waltham, MA) dispenser. The assay was performed in black wall/clear-bottom 1536-well plates (Greiner Bio-One North America Inc. Monroe, NC). Tetraoctyl ammonium bromide was used as a positive control in the cytotoxicity screen. After the assay plates were incubated at 37 C and 5% CO2 for 5 hr, 23 nL of compounds dissolved in DMSO, positive control or DMSO only were transferred to the assay plate by a Pintool station (Kalypsys, San Diego, CA). The assay plates were incubated at 37 C and 5% CO2 for 16 hr. One uL of LiveBLAzer B/G FRET substrate (Life Technologies) was added using a Flying Reagent Dispenser (FRD) (Aurora Discovery, San Diego, CA) and the plates were incubated at room temperature for 2 hr. Fluorescence intensity (405 nm excitation, 460/530 nm emission) was measured using an Envision plate reader (PerkinElmer, Shelton, CT). For cytotoxicity, 4 uL/well of CellTiter-Glo reagent was added into the assay plates using an FRD. After 30 min incubation at room temperature, the luminescence intensity was measured using a ViewLux plate reader (PerkinElmer).
Potency means the concentration at half of the fitted maximal effect.

Compound | Potency
Cc1occc(=O)c1OC(=O)C(C)C | inactive
N[C@@H]1CONC1=O | inactive
O=C(Oc1ccccc1)c1ccccc1O | inactive
O=C1NCC2(CCN(CCc3ccccc3)CC2)O1 | inactive
CC(C)(O)CCC(C)(C)O | inactive
CC(C)CCOC(=O)c1ccc(N(C)C)cc1 | inactive
Nc1cc(Cl)c(-c2cc(Cl)c(N)cc2Cl)cc1Cl | 17.4 µM (active)
OCC(CO)N[C@H]1C[C@](O)(CO)[C@@H](O)[C@H](O)[C@H]1O | inactive
CNC1(C)C2CCC(C2)C1(C)C (stereo not given) | inactive
CC(N)=O | inactive
O=Cc1ccc(Cl)cc1 | inactive
CCCCCCCCCCCCc1ccccc1O | 17.2 µM (active) and 19.5 µM (active)
O | inactive
Cc1c2oc3c(C)ccc(C(=O)N[C@@H]4C(=O)N[C@H](C(C)C)C(=O)N5CCC[C@H]5C(=O)N(C)CC(=O)N(C)[C@@H](C(C)C)C(=O)O[C@@H]4C)c3nc-2c(C(=O)N[C@@H]2C(=O)N[C@H](C(C)C)C(=O)N3CCC[C@H]3C(=O)N(C)CC(=O)N(C)[C@@H](C(C)C)C(=O)O[C@@H]2C)c(N)c1=O (I: T[dV]P[Sar][NMeV] / II: T[dV]P[Sar][NMeV]; ester I:1-I:C, II:1-II:C; linker I:N-II:N via Actinocin(9to1)) | inactive
Cc1ccc(S(=O)(=O)Oc2ccc(N=Nc3ccc(-c4ccc(N=Nc5c(O)ccc6cc(S(=O)(=O)O)cc(S(=O)(=O)O)c56)c(C)c4)cc3C)cc2)cc1 | inactive
CCCCCCCCCCCC[N+](C)(C)C | 54.8 µM (active) and 54.9 µM (active) and 49 µM (active)
CC(C)C(=O)c1c(C(C)C)nn2ccccc12 | inactive
CCOc1ccccc1C(N)=O | inactive
CCCCCCCCCCCCCC[P+](CCCC)(CCCC)CCCC | 6.13 µM (active) and 11 µM (active)
OCCN1CCNCC1 | inactive

Compound | Potency
Nc1nc2ccccc2[nH]1 | inactive
Oc1ccc(Cl)cc1Cc1cc(Cl)ccc1O | 49.9 µM (active)
CC(C(O)c1ccc(O)cc1)N1CCC(Cc2ccccc2)CC1 (stereo not given) | inactive
COC(=O)/C=C/c1ccccc1 | inactive
Nc1ccc(O)cc1 | inactive
CN(C)c1ccc2nc3ccc(=[N+](C)C)cc-3sc2c1 | inactive
CC(C)(C)NC(=O)[C@@H]1CN(Cc2cccnc2)CCN1C[C@@H](O)C[C@@H](Cc1ccccc1)C(=O)N[C@H]1c2ccccc2C[C@H]1O | inactive
NNCCc1ccccc1 | inactive
Nc1cc(S(=O)(=O)O)cc2cc(S(=O)(=O)O)cc(O)c12 | inactive
CCN1CCCC1CNC(=O)c1cc(S(=O)(=O)CC)c(N)cc1OC (stereo not given) | inactive
CC(C)(C)c1ccccc1 | inactive
O=C(O)CP(=O)(O)O | inactive
COc1cc(C(=S)N2CCOCC2)ccc1O | inactive
CC(=O)O[C@]1(C(C)=O)CC[C@H]2[C@@H]3C[C@H](C)C4=CC(=O)CC[C@]4(C)[C@H]3CC[C@@]21C | inactive
CCOC(=O)C(C)C(C)=O (stereo not given) | inactive
CC1COC(=O)O1 (stereo not given) | inactive
O=C(O)c1cc(Cl)cc(Cl)c1 | inactive
CCc1ccc(C(c2ccc(CC)cc2)C(Cl)Cl)cc1 | 35.2 µM (active)
COc1ccc(COC(C)=O)cc1 | inactive
CCCCC(CC)COC(=O)CC(C(=O)OCC(CC)CCCC)S(=O)(=O)O (stereo not given) | 21.1 µM (active) and 43.6 µM (active)
